Test results taken from PubChem BioAssay (NCI).
About 83,000 compounds went through this panel and 20% of them were active in at least one assay; those are over-represented in the sample as a whole.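 Compound tested at a single concentration for 48 hours in 96-well plates; a percent growth value below 10 was scored as active.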 Values without a mark were called inactive. The source made the active and inactive calls.

Legend:
Assay in all cases: NCI-60 one-dose screen, 48 h (100 = growth as untreated, 0 = no growth, -100 = all killed)
DU-145 prostate = conditions: 10 µM unless noted
K-562 leukemia = conditions: 10 µM unless noted
MALME-3M melanoma = conditions: 10 µM unless noted
MDA-MB-231 breast = conditions: 10 µM unless noted
RXF 393 renal = conditions: 10 µM unless noted
SF-268 CNS = conditions: 10 µM unless noted
SF-295 CNS = conditions: 10 µM unless noted
SF-539 CNS = conditions: 10 µM unless noted
UACC-257 melanoma = conditions: 10 µM unless noted
M14 melanoma = conditions: 10 µM unless noted
HCT-15 colon = conditions: 10 µM unless noted
HT29 colon = conditions: 10 µM unless noted
SNB-75 CNS = conditions: 10 µM unless noted
SNB-19 CNS = conditions: 10 µM unless noted
U251 CNS = conditions: 10 µM unless noted
PC-3 prostate = conditions: 10 µM unless noted
SK-MEL-5 melanoma = conditions: 10 µM unless noted
UACC-62 melanoma = conditions: 10 µM unless noted
LOX IMVI melanoma = conditions: 10 µM
SK-MEL-28 melanoma = conditions: 10 µM unless noted

Row | SMILES | growth (DU-145 prostate) | growth (K-562 leukemia) | growth (MALME-3M melanoma) | growth (MDA-MB-231 breast) | growth (RXF 393 renal) | growth (SF-268 CNS) | growth (SF-295 CNS) | growth (SF-539 CNS) | growth (UACC-257 melanoma) | growth (M14 melanoma) | growth (HCT-15 colon) | growth (HT29 colon) | growth (SNB-75 CNS) | growth (SNB-19 CNS) | growth (U251 CNS) | growth (PC-3 prostate) | growth (SK-MEL-5 melanoma) | growth (UACC-62 melanoma) | growth (LOX IMVI melanoma) | growth (SK-MEL-28 melanoma)
1 | COc1ccc(Cc2nn(CC(=O)N/N=C/c3ccc(F)cc3)c(=O)c3c(C)noc23)cc1 | 40% | 70.1% | -0.917% (active) | 31.3% | -26% (active) | 46.7% | -19.3% (active) | 57.1% | 54.3% | 50.8% | 67.2% | 74% | -17.4% (active) | 20.1% | 17.8% | 35.9% | 82.2% | 44.4% | 29.5% | 35.9%
2 | NC(=S)Nc1cccc(NC(N)=S)c1 | 101% | 9.26% (active) | 84.3% | 89.7% | 104% | 90.9% | 90.2% | 100% | 98.1% | 125% | 95.1% | 113% | 97.6% | 88.3% | 88.8% | 102% | 91.4% | 70.5% |  | 104%
3 | COC(OC)C1=C(C)OC(N)=C(C#N)C12C(=O)Nc1ccccc12 (stereo not given) | 105% | 82% | 87.2% | 102% | 109% | 104% | 138% | 100% | 100% | 94.9% | 94.6% | 102% | 103% | 97% | 99.4% | 92.8% | 92.4% | 81.1% | 28.4% | 85%
4 | COc1ccc2[nH]c(O)c(N=NC(=O)COc3ccc(NC(=O)Nc4ccccc4)cc3)c2c1 | 72.5% | 46.3% | 13.9% | 12.9% | 39% | 41.8% | 41.7% | -22.7% (active) | 63.9% | 41.7% | 108% | 52.4% | 31.6% | 14.6% | -4.75% (active) | 40.5% | 69.7% | 10.1% |  | 8.57% (active)
5 | CN(C)c1nc(NCCNS(=O)(=O)c2ccc(C3=Nc4c(N)nc(N)nc4NC(c4ccc(C(F)(F)F)cc4)C3)cc2)nc(Nc2ccc(F)cc2)n1 (stereo not given) | 26.9% | 1.59% (active) | -36.8% (active) | -37.4% (active) | -11.9% (active) | 28% | 20.8% | -65.4% (active) | 43% | 7.55% (active) | 18.7% | -69.6% (active) | 31.7% | 22.9% | 0.0667% (active) | 17.8% | -77.1% (active) | -51% (active) |  | 14%
6 | COc1ccc2[nH]cc(-c3nnc(N)nc3-c3c[nH]c4ncc(Br)cc34)c2c1 | 92.6% | 74.1% | 92.5% | 73.4% | 79.2% | 85.5% | 82% | 70.7% | 127% | 97.6% | 90.8% | 96.7% | 93.5% | 91% | 76.1% | 110% | 91.1% | 80.1% |  | 98.9%
7 | O=C(/C=C/c1ccc(O)c(O)c1)NC1CCOC1O (stereo not given) | 108% | 88.3% | 103% | 99.1% | 125% | 99.6% | 101% | 95.7% | 102% | 108% | 94.6% | 113% | 91.6% | 98.8% | 95.4% | 95.4% | 103% | 104% |  | 107%
8 | CCCCNC(=S)Nc1ccc(OCc2nc3ccccc3[nH]2)cc1 | 58.9% | 28.6% | 77.5% | 65.2% | 99.5% | 44.2% | 53.7% | 56.2% | 83.5% | 55.1% | 47.9% | 50.3% | 56% | 70% | 57.4% | 58.2% | 78% | 38.2% |  | 88.2%
9 | S=C(NCCc1ccccc1)Nc1ccc(OCc2nc3ccccc3[nH]2)cc1 | 110% | 101% | 102% | 109% | 122% | 100% | 104% | 102% | 99.1% | 95.9% | 98% | 108% | 103% | 102% | 99.7% | 105% | 102% | 93.1% |  | 110%
10 | C=C1CCC2C3(C)COC(c4ccc(F)cc4)OC3CCC2(C)C1CC(O)C1=CCOC1=O (stereo not given) | 59.3% | 15.2% | 63.2% | 53.5% | 35.7% | 103% | 64.7% | 56.3% | 57.9% | 24.7% | 1.99% (active) | 27.8% | 60.4% | 76.4% | 59.6% | 37.6% | 21.9% | 47.9% |  | 41.4%
11 | Cn1cc(-c2cc3nc(-c4c[nH]c5ccc(Br)cc45)cc(N)n3n2)c2ccccc21 | -85.7% (active) | 0.783% (active) | -73.4% (active) | -63.2% (active) | -89.4% (active) | -32.7% (active) | -81.8% (active) | -89.7% (active) | -84.6% (active) | -85.5% (active) | -85.2% (active) | -83.1% (active) | -64.5% (active) | -68.1% (active) | -89.9% (active) | -77.3% (active) | -77.8% (active) | -70.3% (active) | -85.1% (active) | -96.6% (active)
12 | Cc1cccc(Nc2nc3ccccc3nc2/C=C/c2ccc(F)cc2)c1 | 101% | 86.5% | 109% | 97.1% | 98% | 91% | 107% | 102% | 94.5% | 93.3% | 95.6% | 86.4% | 91.9% | 92.8% | 94% | 89.1% | 88% | 74.7% | 101% | 101%
13 | CN1CCN(/C(=N\c2sc(-c3ccccc3)nc2-c2ccccc2)c2ccccc2)CC1 | 92.3% | 17.8% | 77.9% | 77.9% | 76.1% | 91.5% | 87.6% | 76% | 77.4% | 76.8% | 16.7% | 9.91% (active) | 90% | 100% | 86% | 56.8% | 75% | 75.7% |  | 57.7%
14 | O=C(NN1C(=O)/C(=C/C=C/c2ccc([N+](=O)[O-])o2)SC1=S)c1ccc(Cl)cc1 | -100% (active) | 3.88% (active) | -96% (active) | -97.5% (active) | -92.1% (active) | -86.4% (active) | -91.9% (active) | -95.2% (active) | -93.3% (active) | -68.7% (active) | -75.6% (active) | -76.4% (active) | -93.4% (active) | -100% (active) | -97.4% (active) | -34.7% (active) | -100% (active) | -100% (active) | -97.3% (active) | -99.7% (active)
15 | CC(=O)Nc1ccc(-n2cnc3cc(-c4ccc(O)cc4)ccc32)cc1C(F)(F)F | 23% | 25% | 19.1% | 42.7% | 26% | 21.7% | -13.7% (active) | 24.2% | 39.7% | 30.3% | 16.1% | 26.3% | 8.79% (active) | 27.8% | 18% | 44.8% | 5.35% (active) | 21.1% |  | 20.5%
